We go through four molecules from PubChem BioAssay.

Results filed as inconclusive are left out. Activity calls are given as the source filed them.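 How the source made its calls, unless noted: active means binding below the plate cutoff, the plate median minus 3 SD, with a reading above zero; inconclusive means below the plate cutoff but reading exactly zero; inactive means the rest.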

Assay [1] is described as follows: yeast TOR pathway RPL19A-GFP modulators, primary screen, cell-based, S. cerevisiae, multiplex flow cytometry (AID 1862; in the data active means percent of DMSO control GFP below about 86%;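 further: lower values mimic rapamycin by blocking the RPL19A rise seen in DMSO cells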). The note with it: S. cerevisiae RPL19A-GFP strain, flow cytometry fluorescence, 3 h; at 10 µM; stronger effect = lower value. On the technique in general: A flow cytometer gives signals particle by particle.
Assay [2] can be described thus: modulators of MEP2-GFP levels in yeast, primary screen, S. cerevisiae, multiplex flow cytometry (AID 1867;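 active means GFP response, as percent of the DMSO control, above the screen-wide mean plus 3 SD, about 139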;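 further: median GFP channel fluorescence of barcode-gated MEP2-GFP cells measured by flow cytometry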). To be noted: S. cerevisiae MEP2-GFP strain, 3 h, at 10 µM, stronger effect = higher value, 100% means same as DMSO wells.
The nature of assay [3]: modulators of CIT2-GFP expression in yeast, primary screen, S. cerevisiae, GFP fusion, multiplex flow cytometry (AID 1870;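 active means percent response above a set limit, the screen-wide mean plus 3 SD, cut at about 130% in these data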;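 further: barcoded CIT2-GFP strain pooled with four other GFP strains with rapamycin as positive control; median GFP fluorescence per well over plate mean of DMSO wells so 100% = DMSO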). The note with it: 3 h, at 10 µM, stronger effect = higher value.
Assay [4] in a line: modulators of LAP4-GFP expression in yeast, primary screen, S. cerevisiae, multiplex flow cytometry (AID 1873;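 active means GFP signal, as percent of the solvent control, above the screen mean plus 3 SD, about 149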). The note with it: 3 h, at 10 µM, stronger effect = higher value.
Assay [5] can be described thus: modulators of AGP1-GFP expression in yeast TOR pathway, primary screen, cell-based, multiplex flow cytometry, S. cerevisiae (AID 1887;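 active means GFP signal above the screen-wide mean plus 3 SD, that is over about 124.5% of the solvent control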;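 further: AGP1-GFP fusion strain of S. cerevisiae within a five-strain barcoded multiplex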). To be noted: 3 h, at 10 µM, stronger effect = higher value.
A short description of assay [6]: inhibitors of CD8+ T cell-vesicle binding, pilot screen, LFA-1/ICAM-1 modulator project, MLPCN validation set, flow cytometry (AID 2523;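 active means response below a set limit, under 55% cells CD8-positive and vesicle-bound, and CD8 cells' 90th-percentile brightness under 279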;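 on vesicle binding response: mean PE anti-B7-1 fluorescence of CD8+ cells relative to row control; 100% = QL9-loaded vesicles with DMSO vehicle in the same plate row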). To be noted: 2C mouse CD8+ T cells, at 7 µM, stronger effect = lower value; double positive events: measured here: CD8+/vesicle+ event percentage.
Assay [7] has as its target Integrin beta-1 (Homo sapiens) + Integrin alpha-4 (Homo sapiens) (UniProt P13612+P05556). The assay can be described thus: inhibition of HUTS-21 binding to VLA-4, pilot screen, VLA-4 allosteric modulator project, U937 cells, HUTS-21 mAb, flow cytometry, validation set (AID 2674;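 active means inhibition above 50%, about 3 SD of the validation set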;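 further: antibody binding induced by the VLA-4 ligand LDV present at three times its Kd; 0% = LDV ligand with antibody and no compound and 100% = antibody without LDV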). The note with it: HUTS-21 LIBS mAb binding, at 6.7 µM, stronger effect = higher value, binding induced by LDV ligand.

Assay [8] is described as follows: superoxide lowering in aged yeast cells, pilot screen, validation compound set (AID 2706;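 active means superoxide response below 65% of plate, a cut near 3 SD across the whole screen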;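 further: yeast exposed to compound for one week at 30 degrees C before staining; 100% = mean of all compound wells on the same plate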). To be noted: S. cerevisiae aging, superoxide DHE fluorescence; at 10 µM; stronger effect = lower value.
The target in assay [9] is Beta-adrenergic receptor kinase 1 (Homo sapiens) (UniProt P25098). The assay can be described thus: GRK2 binders displacing RNA aptamer, biochemical, validation, human GRK2, bead flow cytometry (AID 488806;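 active means aptamer binding inhibition above 30%, about 3 SD of noise from non-fluorescent compounds; inactive means inhibition at or below 30%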). The note with it: bead-bound GRK2, FAM-aptamer displacement, at 10 µM, stronger effect = higher value.
Assay [10] concerns the target Beta-2 adrenergic receptor (Homo sapiens) (UniProt P07550). Nature of the assay: beta2AR agonists driving receptor internalization, pilot screen, cell-based, FAP fluorogen, flow cytometry, validation set (AID 504459;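 active means percent response above 42, roughly 3 SD of non-fluorescent test compounds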;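 further: agonist-driven loss of surface beta2AR via internalization measured by FAP dye flow cytometry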). To be noted: Am2.2-beta2AR cells, FAP surface receptor flow cytometry; at 10 µM; stronger effect = higher value.
Assay [11] has as its target AP-2 complex subunit beta (Homo sapiens) (UniProt P63010). Nature of the assay: inhibitors of arrestin peptide binding to AP2, pilot screen, biochemical, validation set, GST-AP2 beads, flow cytometry (AID 504541;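 active means inhibition above 54%, about 3 SD of non-fluorescent compounds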;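 further: AP2 carries R879A mutation and is captured from E. coli lysate; bead-bound FITC arrestin peptide fluorescence measuring arrestin peptide binding to AP2; 0% = DMSO wells and 100% = excess unlabeled arrestin peptide control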). The note with it: FITC arrestin peptide, at 10 µM, stronger effect = higher value, AP2 beta2 appendage fragment, R879A mutant.
A short description of assay [12]: yeast V-ATPase proton transport modulators, S. cerevisiae, pHLuorin, HTS validation (AID 504600; in the data active means response above about 15%;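 further: plate controls were DMSO for no effect and reference compound for full effect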). The note with it: S. cerevisiae pHLuorin cytosolic pH, at 10 µM, stronger effect = higher value.
The subject of assay [13] is anti-desmoglein-3 scFv antibody binding to human DSG3. Nature of the assay: inhibitors of anti-DSG3 scFv binding to DSG3, pilot screen, biochemical, validation compound set, bead-based, flow cytometry (AID 588368).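 Further: signal is the median channel fluorescence of bead-bound GFP antibody.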 To be noted: Protein G beads, DSG3-Fc, scFv-GFP binding, at 10 µM, stronger effect = lower value.
Assay [14] can be described thus: inhibitors of fungal efflux pumps CDR1, CDR2, MDR1, pilot screen, validation compound set, multiplex, phenotypic (AID 588506;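 active means efflux inhibition above 0.42, the validation set average plus 4 SD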;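 further: Nile Red retained in cells so higher fluorescence means more efflux inhibition; 0 = negative control wells and 1 = enniatin B 25 µM full block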). The note with it: S. cerevisiae pump-expressing triplex, Nile Red efflux flow cytometry; at 10 µM; stronger effect = higher value; the pumps come from Candida albicans.
Assay [15] concerns the target ATP-binding cassette sub-family B member 6 (Homo sapiens) (UniProt Q9NP58). Nature of the assay: ABCB6 transporter inhibitors, pilot screen, K562-ABCB6 cells, flow cytometry, validation set (AID 588550;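 active means inhibition above the screen-wide mean plus 3 SD, about 51%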;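 further: 0% = DMSO wells and 100% = benzethonium chloride 70 µM positive control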). To be noted: K562-ABCB6 porphyrin accumulation, 1 h, at 10 µM, stronger effect = higher value.
Assay [16] is described as follows: promoters of myeloid differentiation in arrested cells, primary screen, cell-based, GFP/MAC1 double positive, flow cytometry, validation set (AID 588685;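 active means differentiation response of at least 50%, scaled between solvent and reference control, from cells with both markers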;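 further: compound exposure lasts four days before antibody staining and flow analysis; 0% = DMSO wells and 100% = 5 µM fulvestrant positive control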). To be noted: ER-HoxA9 marrow cells, stronger effect = higher value, normalized: vehicle 0, fulvestrant 100.

Chain of Beta-2 adrenergic receptor (Homo sapiens) (P07550 whole entry, looked up): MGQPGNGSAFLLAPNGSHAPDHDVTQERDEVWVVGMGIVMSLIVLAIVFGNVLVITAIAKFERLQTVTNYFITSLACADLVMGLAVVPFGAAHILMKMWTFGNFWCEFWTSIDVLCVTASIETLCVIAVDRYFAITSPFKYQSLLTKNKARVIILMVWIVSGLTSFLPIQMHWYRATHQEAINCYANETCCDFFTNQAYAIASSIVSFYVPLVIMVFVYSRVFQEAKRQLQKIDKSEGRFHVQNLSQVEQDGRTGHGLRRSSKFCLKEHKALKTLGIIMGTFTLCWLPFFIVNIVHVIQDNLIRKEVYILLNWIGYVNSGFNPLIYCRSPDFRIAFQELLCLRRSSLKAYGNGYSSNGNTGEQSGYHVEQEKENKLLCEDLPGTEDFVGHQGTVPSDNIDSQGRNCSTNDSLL
Chain of Beta-adrenergic receptor kinase 1 (Homo sapiens) (P25098 whole entry, looked up): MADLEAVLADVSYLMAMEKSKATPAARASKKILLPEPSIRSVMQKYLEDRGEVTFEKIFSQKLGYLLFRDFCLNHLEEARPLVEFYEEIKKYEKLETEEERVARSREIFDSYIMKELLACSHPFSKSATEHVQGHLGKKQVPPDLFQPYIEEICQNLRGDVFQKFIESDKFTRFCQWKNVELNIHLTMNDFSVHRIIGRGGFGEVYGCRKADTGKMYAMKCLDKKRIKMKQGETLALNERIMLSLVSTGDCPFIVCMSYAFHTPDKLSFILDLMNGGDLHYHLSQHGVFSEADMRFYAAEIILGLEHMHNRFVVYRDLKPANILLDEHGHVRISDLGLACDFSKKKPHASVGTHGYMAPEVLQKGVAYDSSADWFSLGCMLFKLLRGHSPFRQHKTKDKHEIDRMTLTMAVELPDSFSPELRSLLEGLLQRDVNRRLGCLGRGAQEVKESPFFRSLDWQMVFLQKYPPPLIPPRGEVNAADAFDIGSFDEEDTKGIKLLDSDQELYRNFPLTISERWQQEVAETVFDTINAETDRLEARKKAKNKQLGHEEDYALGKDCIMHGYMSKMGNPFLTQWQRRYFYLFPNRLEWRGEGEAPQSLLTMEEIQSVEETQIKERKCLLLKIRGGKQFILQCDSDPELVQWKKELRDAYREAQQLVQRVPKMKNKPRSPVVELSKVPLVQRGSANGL
Chain of AP-2 complex subunit beta (Homo sapiens) (P63010 whole entry, looked up, the tested form may be a part, one chain of several): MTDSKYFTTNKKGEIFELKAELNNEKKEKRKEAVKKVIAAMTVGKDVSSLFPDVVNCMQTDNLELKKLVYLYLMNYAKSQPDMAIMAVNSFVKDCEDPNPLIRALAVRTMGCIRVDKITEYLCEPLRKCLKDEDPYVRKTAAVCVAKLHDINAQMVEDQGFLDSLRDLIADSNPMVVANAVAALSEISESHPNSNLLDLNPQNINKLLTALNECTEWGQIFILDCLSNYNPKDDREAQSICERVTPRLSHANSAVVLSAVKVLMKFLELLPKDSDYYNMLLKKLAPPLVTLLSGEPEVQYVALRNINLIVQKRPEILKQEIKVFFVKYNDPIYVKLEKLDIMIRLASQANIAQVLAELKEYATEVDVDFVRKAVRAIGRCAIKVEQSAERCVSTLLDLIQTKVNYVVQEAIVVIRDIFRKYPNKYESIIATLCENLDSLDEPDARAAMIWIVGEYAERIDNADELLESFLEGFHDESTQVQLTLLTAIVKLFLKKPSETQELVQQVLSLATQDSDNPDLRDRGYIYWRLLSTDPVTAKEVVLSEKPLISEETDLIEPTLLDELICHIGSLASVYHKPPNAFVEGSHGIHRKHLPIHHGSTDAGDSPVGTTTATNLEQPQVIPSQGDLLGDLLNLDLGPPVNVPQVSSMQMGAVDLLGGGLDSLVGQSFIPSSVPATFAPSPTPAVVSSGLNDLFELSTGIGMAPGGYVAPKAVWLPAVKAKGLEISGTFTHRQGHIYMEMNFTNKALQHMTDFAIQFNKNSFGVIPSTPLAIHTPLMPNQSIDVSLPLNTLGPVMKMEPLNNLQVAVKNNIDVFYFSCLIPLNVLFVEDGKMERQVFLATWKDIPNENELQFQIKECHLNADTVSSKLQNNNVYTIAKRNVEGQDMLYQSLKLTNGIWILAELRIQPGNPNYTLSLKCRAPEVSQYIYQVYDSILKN
Chain of Integrin beta-1 (Homo sapiens) + Integrin alpha-4 (Homo sapiens) (P05556 whole entry, looked up): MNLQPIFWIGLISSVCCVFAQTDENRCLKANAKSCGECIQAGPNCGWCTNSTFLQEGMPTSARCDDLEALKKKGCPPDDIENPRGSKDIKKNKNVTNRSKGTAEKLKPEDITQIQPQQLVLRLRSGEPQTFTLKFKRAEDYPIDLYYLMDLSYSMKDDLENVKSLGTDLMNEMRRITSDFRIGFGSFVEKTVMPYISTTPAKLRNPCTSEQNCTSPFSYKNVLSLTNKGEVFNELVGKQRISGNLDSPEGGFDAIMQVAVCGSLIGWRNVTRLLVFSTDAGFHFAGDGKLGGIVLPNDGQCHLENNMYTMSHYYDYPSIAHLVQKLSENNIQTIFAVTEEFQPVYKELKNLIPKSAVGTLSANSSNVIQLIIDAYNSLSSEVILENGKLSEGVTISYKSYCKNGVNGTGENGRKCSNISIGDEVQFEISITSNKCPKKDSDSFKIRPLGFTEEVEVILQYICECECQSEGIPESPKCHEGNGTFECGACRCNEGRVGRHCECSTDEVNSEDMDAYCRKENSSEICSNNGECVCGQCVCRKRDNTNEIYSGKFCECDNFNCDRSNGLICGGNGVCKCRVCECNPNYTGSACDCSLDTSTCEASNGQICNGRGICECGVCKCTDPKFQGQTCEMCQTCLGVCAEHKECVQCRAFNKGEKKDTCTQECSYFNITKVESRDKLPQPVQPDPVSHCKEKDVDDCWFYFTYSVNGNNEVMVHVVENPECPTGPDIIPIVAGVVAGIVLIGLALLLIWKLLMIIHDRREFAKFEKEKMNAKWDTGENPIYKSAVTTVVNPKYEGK
Chain of Integrin beta-1 (Homo sapiens) + Integrin alpha-4 (Homo sapiens) (P13612 whole entry, looked up): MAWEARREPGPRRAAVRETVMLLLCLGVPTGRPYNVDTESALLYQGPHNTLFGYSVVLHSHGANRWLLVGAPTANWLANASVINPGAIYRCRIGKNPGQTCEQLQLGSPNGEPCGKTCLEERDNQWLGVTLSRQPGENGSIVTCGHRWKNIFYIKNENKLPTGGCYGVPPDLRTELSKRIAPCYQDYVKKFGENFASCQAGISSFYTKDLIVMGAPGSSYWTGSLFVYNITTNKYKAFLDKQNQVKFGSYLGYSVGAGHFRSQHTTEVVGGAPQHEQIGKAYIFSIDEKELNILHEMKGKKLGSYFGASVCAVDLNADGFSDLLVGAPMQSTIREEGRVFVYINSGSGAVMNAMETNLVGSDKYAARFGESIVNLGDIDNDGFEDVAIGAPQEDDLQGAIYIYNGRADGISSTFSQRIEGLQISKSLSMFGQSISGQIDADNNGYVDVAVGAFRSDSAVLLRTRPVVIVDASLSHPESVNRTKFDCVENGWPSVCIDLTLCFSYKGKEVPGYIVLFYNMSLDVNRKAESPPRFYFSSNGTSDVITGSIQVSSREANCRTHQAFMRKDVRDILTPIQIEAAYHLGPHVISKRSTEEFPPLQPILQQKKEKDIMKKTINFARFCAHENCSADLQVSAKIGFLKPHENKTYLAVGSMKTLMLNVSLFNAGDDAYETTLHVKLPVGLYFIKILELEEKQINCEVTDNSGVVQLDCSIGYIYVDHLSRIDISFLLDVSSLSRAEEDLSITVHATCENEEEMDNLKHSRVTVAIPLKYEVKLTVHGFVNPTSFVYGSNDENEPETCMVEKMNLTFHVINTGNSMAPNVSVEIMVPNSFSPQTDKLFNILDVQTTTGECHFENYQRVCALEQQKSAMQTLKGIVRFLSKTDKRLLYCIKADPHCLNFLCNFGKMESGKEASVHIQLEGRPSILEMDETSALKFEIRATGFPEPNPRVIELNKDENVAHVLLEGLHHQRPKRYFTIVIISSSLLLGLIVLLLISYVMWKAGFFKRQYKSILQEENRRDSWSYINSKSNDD
Chain of ATP-binding cassette sub-family B member 6 (Homo sapiens) (Q9NP58 whole entry, looked up): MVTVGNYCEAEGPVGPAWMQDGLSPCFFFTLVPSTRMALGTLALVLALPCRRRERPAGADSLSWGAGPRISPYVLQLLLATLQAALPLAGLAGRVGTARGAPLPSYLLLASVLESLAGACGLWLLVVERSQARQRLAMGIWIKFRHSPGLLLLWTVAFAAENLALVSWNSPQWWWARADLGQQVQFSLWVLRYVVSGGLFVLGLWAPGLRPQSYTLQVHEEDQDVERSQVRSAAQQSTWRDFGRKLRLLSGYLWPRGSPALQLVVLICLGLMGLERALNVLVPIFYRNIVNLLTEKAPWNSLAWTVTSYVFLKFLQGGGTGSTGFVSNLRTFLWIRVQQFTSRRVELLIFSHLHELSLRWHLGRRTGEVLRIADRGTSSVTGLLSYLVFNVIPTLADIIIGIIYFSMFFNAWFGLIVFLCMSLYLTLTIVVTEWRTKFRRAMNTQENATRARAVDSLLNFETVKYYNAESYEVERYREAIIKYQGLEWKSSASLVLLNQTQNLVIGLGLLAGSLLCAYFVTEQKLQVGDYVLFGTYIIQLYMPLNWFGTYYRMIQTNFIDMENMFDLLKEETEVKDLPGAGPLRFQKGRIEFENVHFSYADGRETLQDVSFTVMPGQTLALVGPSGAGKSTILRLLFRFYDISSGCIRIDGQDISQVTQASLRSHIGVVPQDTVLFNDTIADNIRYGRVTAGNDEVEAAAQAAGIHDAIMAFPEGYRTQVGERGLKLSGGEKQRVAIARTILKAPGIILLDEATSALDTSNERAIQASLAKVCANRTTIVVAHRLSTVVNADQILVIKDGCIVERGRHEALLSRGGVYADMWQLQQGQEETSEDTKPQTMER

Regarding `COc1ccc2[nH]c3c(=O)n(/N=C/[C@H]4C(C)C=C(C)CC4C)c(=O)[nH]c3c2c1` (stereo partly drawn), the percent of DMSO control GFP in assay [1] is 99.9% (inactive). In addition, the GFP response vs DMSO was 109% (inactive) in assay [2] and 107% (inactive) in assay [4]. Also, the percent response of DMSO control in assay [3] is 92% (inactive). Moreover, the GFP response, % of DMSO in assay [5] is 102% (inactive). Also, the double positive events in [6] is 57.4%. In [6], the vesicle binding response is 6260% (inactive). The inhibition in [7] was 6.4% (inactive); in [11], 32.4% (inactive); in assay [15] it was 1% (inactive). In addition, the superoxide response (% of plate) in assay [8] is 95.3% (inactive). Also, the aptamer binding inhibition in assay [9] was 3% (inactive). Also, the figures for the response in [10] and in [12] were 5.28% (inactive) and -6.18% (inactive), respectively. The binding (% of control) in assay [13] is 98.7% (inactive). The efflux inhibition (fraction of control) in [14] is 0.22 (inactive). In assay [16], the differentiation response was -28% (inactive).

Consider `O=C(/C=C/Sc1ccccc1)c1ccccc1`, for which the percent of DMSO control GFP in assay [1] was 106% (inactive). Also, the GFP response vs DMSO in [2] is 101% (inactive); in [4] it was 112% (inactive). Further, the percent response of DMSO control in [3] is 100% (inactive). Besides, the GFP response, % of DMSO in assay [5] is 94.6% (inactive). The double positive events in assay [6] came out at 63.9%. Besides, the vesicle binding response in assay [6] is 263% (inactive). Also, the results for the inhibition in assay [7], in assay [11] and in assay [15] were -15% (inactive), 14.1% (inactive) and -13% (inactive), respectively. For the same molecule, in assay [8], the superoxide response (% of plate) was 109% (inactive). Further, in assay [9], the aptamer binding inhibition is -1% (inactive). The response in [10] is 28.9% (inactive); in [12], -5.17% (inactive). In addition, in assay [13], the binding (% of control) was 103% (inactive). In assay [14], the efflux inhibition (fraction of control) was -0.01 (inactive). For the same molecule, the differentiation response in assay [16] was 37.4% (inactive).

As to `Cc1cc(-c2nn(-c3ccccc3F)cc2CN2CCCC(O)C2)c(C)s1` (stereo not drawn), in assay [1], the percent of DMSO control GFP is 97.6% (inactive). Further, the results for the GFP response vs DMSO in assay [2] and in assay [4] were 101% (inactive) and 117% (inactive), respectively. The percent response of DMSO control in assay [3] was 97.7% (inactive). Further, the GFP response, % of DMSO in assay [5] is 107% (inactive). The molecule further returned a double positive events in assay [6] of 56.6%. Besides, in [6], the vesicle binding response is 148% (inactive). Besides, the inhibition in assay [7] was 5.69% (inactive); in assay [11] it was -12.6% (inactive); in [15], 0% (inactive). Moreover, the superoxide response (% of plate) in [8] was 84.2% (inactive). The aptamer binding inhibition in assay [9] is -2% (inactive). Also, the response is -40.3% (inactive) in [10] and -5.22% (inactive) in [12]. Further, in assay [13], the binding (% of control) was 103% (inactive). In addition, in assay [14], the efflux inhibition (fraction of control) is -0.04 (inactive). For the same molecule, the differentiation response in [16] was -13.9% (inactive).

Regarding `COc1ccc(C(C)N2CC34C=CC(O3)C(C(=O)OCC(C)C)C4C2=O)cc1` (stereo not drawn), the percent of DMSO control GFP in assay [1] was 103% (inactive). The figures for the GFP response vs DMSO in assay [2] and in assay [4] were 107% (inactive) and 92% (inactive), respectively. Also, the percent response of DMSO control in assay [3] was 96.6% (inactive). Further, the GFP response, % of DMSO in assay [5] is 107% (inactive). For the same molecule, the double positive events in [6] stood at 63.5%. For the same molecule, the vesicle binding response in assay [6] was 5650% (inactive). In addition, the inhibition in [7] is -10.8% (inactive); in assay [11], -17.5% (inactive); in [15], -4% (inactive). In addition, in assay [8], the superoxide response (% of plate) was 98.6% (inactive). Besides, the aptamer binding inhibition in assay [9] was 1% (inactive). The response in assay [10] was -2.15% (inactive); in [12], 3.8% (inactive). For the same molecule, the binding (% of control) in assay [13] was 96.9% (inactive). Moreover, the efflux inhibition (fraction of control) in assay [14] is 0.02 (inactive). Besides, the differentiation response in [16] was -8.55% (inactive).

A word on the inhibition: it is the change of the read-out against control, counted positive when it falls.
